Compound activity from PubChem.
An excerpt weighted towards active compounds, which were near 4.1% of everything screened.
NSD2 inh: NSD2 histone methyltransferase inhibitors, primary screen, biochemical, AlphaScreen, single concentration, set 2; inhibition, % at 12.5 µM; AID 743445, 2014; NSD2 peptide methylation, 120 min; 0.54% of 310,000 active; in the data active means inhibition above about 50%
CFTR F508del cor: F508del CFTR correction, initial screen, CFBE line, single point | AID 720511, 2013 | activity (quench increase), % at 7.58 µM | CFBE cells, YFP halide quenching; stimulated with forskolin plus potentiator P3; % fluorescence drop versus neutral controls | 0.36% of 350,000 active;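 active means mean added fluorescence quench of at least 8% versus neutral control, with both replicates also reaching 8%; inconclusive means only one of the mean or replicate conditions met; inactive means mean below 8% and not both replicates reaching 8%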;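 further: cells transiently co-express mutant CFTR-F508del with the halide-sensitive YFP; corrector assay measuring rescue of mutant channel to the surface after 24 h compound exposure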
PglD DTNB: C. jejuni PglD acetyltransferase inhibitors, primary screen, biochemical, DTNB colorimetric, single point; inhibition, % at 12.5 µM; 0.098% of 360,000 active; purified PglD enzyme, DTNB colorimetric CoA detection; UDP-N-acetylbacillosamine N-acetyltransferase PglD (Campylobacter jejuni); in the data active means inhibition above about 16%, passing the limit was not always enough; inconclusive means no clear call, values can overlap the other calls
ALR inh: inhibitors of human ALR sulfhydryl oxidase, primary screen, biochemical, H2O2 detection, HRP-luminol luminescence, single point; purified ALR, DTT oxidation; inhibition, % (test concentration not listed); 3.8% of 290,000 active; AID 485317, 2010;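 active means mean replicate inhibition above about 79%, with every replicate also reaching it, limit read from the data; inconclusive means only one of the two criteria met; inactive means mean below limit and not every replicate reaching it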
Target sequence (P55789 whole entry, looked up): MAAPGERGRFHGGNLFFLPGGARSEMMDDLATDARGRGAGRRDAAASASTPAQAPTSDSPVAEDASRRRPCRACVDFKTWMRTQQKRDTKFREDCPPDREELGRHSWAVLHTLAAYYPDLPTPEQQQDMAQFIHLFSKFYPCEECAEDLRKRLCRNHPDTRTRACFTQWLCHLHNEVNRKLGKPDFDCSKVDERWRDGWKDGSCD
Env fusion inh: inhibitors of HIV-1 Env-driven cell-cell fusion, primary screen, HeLa-JRFL effector, CEM21 target cells, luciferase; inhibition, % at 12.3 µM; 1.1% of 360,000 active; AID 651610, 2012;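 active means mean replicate inhibition score of at least 50 and every replicate individually at or above 50; inconclusive means only one of the two criteria met; inactive means mean below 50 and not all replicates reaching 50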;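 further: 0% = plate neutral controls and 100% = maraviroc near 300 nM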
CASP6 VEID inh: human caspase-6 inhibitors, primary screen, biochemical, VEID-R110 fluorescence, single point, set 2. P55212. purified caspase-6, Z-VEID-R110 cleavage fluorescence. 0.53% of 350,000 active. inhibition, % at 12.5 µM. AID 686996, 2013;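 active means mean inhibition across replicates at least about 35%, with every replicate also reaching that limit, limit read from the data; inconclusive means only one of the two criteria met; inactive means neither criterion met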;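 further: 0% = median of neutral control wells and 100% = no fluorescence left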
Target sequence (P55212 24-179 limits assumed): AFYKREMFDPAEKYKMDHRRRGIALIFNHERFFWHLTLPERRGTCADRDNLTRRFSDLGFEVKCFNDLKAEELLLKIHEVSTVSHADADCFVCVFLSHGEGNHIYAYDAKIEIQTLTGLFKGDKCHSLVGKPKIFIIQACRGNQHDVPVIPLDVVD
Target sequence (P55212 194-293 limits assumed): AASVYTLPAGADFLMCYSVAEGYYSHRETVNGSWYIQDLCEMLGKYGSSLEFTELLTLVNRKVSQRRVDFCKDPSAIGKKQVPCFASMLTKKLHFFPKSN
Active calls of the source: *; ? = inconclusive; · = no result shown; [ ] = remark or other dose.

SMILES | NSD2 inh | CFTR F508del cor | PglD DTNB | ALR inh | Env fusion inh | CASP6 VEID inh
CN1C(=O)c2cc(NS(=O)(=O)c3ccc(Cl)cc3)ccc2OC[C@@H]2O[C@H](CC(=O)N3CCc4ccccc4C3)CC[C@H]21 | · | 3 | 0 | · | 27[16.7 µM] | -2
CCOC(=O)C1=C(C)NC(=O)NC1c1ccco1 (configuration not stated) | 5 | -1 | · | 10 | · | 46*
CCN(CC)S(=O)(=O)c1ccc(NC(=O)C2CC(=O)N(c3ccc4c(c3)OCCO4)C2)cc1 (configuration not stated) | 1 | 15* | -2 | · | 7 | 2
O=C(c1ccc([N+](=O)[O-])cc1)N1CCN(c2cccc3[nH]ccc23)CC1 | 4 | -4 | · | 99* | -8 | -3
COc1ccc(S(=O)(=O)Nc2ccc3c(c2)C(=O)N(C)C[C@H](OC)[C@@H](C)CN[C@@H](C)CO3)cc1 | · | 0 | 1 | · | -7[16.7 µM] | 2
O=C(CSC1=NC(=O)C(c2ccccc2)C(=O)N1)Nc1cccc(Cl)c1 (configuration not stated) | 3 | · | 5 | 98* | · | ·
COc1cc(C(=O)O[C@H]2C/C(C)=C/CC[C@]3(C)O[C@@H]3C(O)C2C(C)C)cc(OC)c1OC (some centres not stated) | 8 | 2 | 2 | -14 | 3 | 3
C[C@@H]1CCCCO[C@@H](CN(C)C(=O)Cc2ccccc2)[C@H](C)CN([C@@H](C)CO)C(=O)c2cc(NC(=O)CCCCCC(=O)Nc3ccccc3N)ccc2O1 | · | 2 | 0 | · | 9[16.7 µM] | 1
COc1ccc(Nc2cccccc2=O)cc1 | 9 | · | -3 | 97* | 0 | ·
CCN(CC)c1ccc(-c2nc3cnccn3c2NC2CCCC2)cc1 | -15 | · | 4 | · | -18 | ·
CCOc1ccc(NC(=O)CSc2nc(=O)n(Cc3cccnc3)c3c2CCC3)cc1 | 4 | 1 | 0 | 99* | -1 | -2
COc1ccc(N2CCN(C(=O)CSc3nnnn3C3CC3)CC2)cc1 | 2 | 0 | -5 | 87* | -2 | -1
CC12CCC3c4ccc(O)cc4CCC3C1CCC2=O (configuration not stated) | · | 9.4* | -4 | 18 | -33 | ·
O=C(CCCn1c(=S)[nH]c2cc3c(cc2c1=O)OCO3)N1CCN(c2ncccn2)CC1 | 1 | · | 1 | 20 | 19 | ·
COc1ccc(CN(C)C[C@H]2OCCCC[C@@H](C)Oc3ccc(NC(=O)c4ccccc4)cc3C(=O)N([C@H](C)CO)C[C@H]2C)cc1 | · | 2 | 2 | · | 28[16.7 µM] | 2
C[C@H]1CCCCO[C@@H](CN(C)Cc2ccccc2)[C@@H](C)CN([C@@H](C)CO)C(=O)c2cc(NC(=O)Nc3ccc(C(F)(F)F)cc3)ccc2O1 | · | 3 | -2 | · | 68*[16.7 µM] | -3
O=C(O)CCC(=O)N1CCN(S(=O)(=O)c2ccc3ccccc3c2)CC1 | 10 | -1 | -2 | -5 | -11 | 1
CC(=O)Oc1ccc(-c2cccc(C(=O)N(C)c3ccc(O)cc3)c2)cc1 | -1 | 1 | · | 86* | 4 | 1
CCOC(=O)c1c(C)c(C(=O)Nc2ccc(N(C)C)cc2)c(C)n1CC | -2 | -1 | -1 | 99* | · | -4
O=C(CNC(=O)c1ccccc1)NCC(=O)OCC(=O)c1ccc([N+](=O)[O-])cc1 | -3 | -4 | · | 97* | 21 | 1
OC[C@@H](O)[C@H](O)C(/C=N/Nc1ccccc1)=N\Nc1ccccc1 | 4 | 1 | -3 | 99* | -6 | 8
COc1ccc(-c2nc3ccccc3n2Cc2ccccc2)cc1 | -1 | · | -2 | · | · | ·
Cc1cc(Nc2ccc(Cl)cc2)n(-c2ccccc2)n1 | 0 | · | 4 | 98* | · | ·
CC(C)c1ccc(NC2CCCN(C(=O)CSc3nncn3C)C2)cc1 (configuration not stated) | -2 | 2 | 5 | 91* | -1 | -2
COc1ccc(N2CCN(C(=O)Cc3ccc(Cl)cc3)CC2)cc1 | 2 | -2 | 0 | 71 | -11 | 2
SMILES | NSD2 inh | CFTR F508del cor | PglD DTNB | ALR inh | Env fusion inh | CASP6 VEID inh
C[C@@H]1CN([C@H](C)CO)C(=O)c2cccc(NC(=O)C3CCCCC3)c2O[C@H]1CN(C)Cc1ccc(C(=O)Nc2ccccc2N)cc1 | · | -2 | -2 | · | -24[16.7 µM] | -3
COc1ccc(NC(=O)N(C)C[C@@H]2OCCCC[C@@H](C)Oc3ccc(NS(=O)(=O)c4ccc(Cl)cc4)cc3C(=O)N([C@@H](C)CO)C[C@@H]2C)cc1 | · | 1 | 1 | · | 9[16.7 µM] | 1
CCOc1ccc(/C=C/C(=O)c2cc(Br)ccc(=O)c2O)cc1 | 2 | · | · | 96* | 64* | 17
CCC(CO)Oc1cc(NCc2cccc(C)c2)c2ncn(C(C)C)c2c1 (configuration not stated) | · | 0 | -5 | 5 | 3 | 21
Cc1noc(C)c1NC(=O)N(C)C[C@H]1OCCCC[C@H](C)Oc2ccc(NC(=O)c3ccccc3)cc2C(=O)N([C@H](C)CO)C[C@@H]1C | · | -1 | 1 | · | 68*[16.7 µM] | -1
Nc1nc2c(ncn2[C@@H]2O[C@H](C(=O)NCC(c3ccccc3)c3ccccc3)[C@@H](O)[C@H]2O)c(=O)[nH]1 | · | -5 | · | · | 75* | 9
COc1ccc(CCN2C(=O)c3[nH]nc(-c4ccccc4O)c3C2c2cccc(Cl)c2)cc1 (configuration not stated) | 4 | · | · | 8 | · | ·
CCOc1c(Br)cc(/C=C(\C#N)C(=O)NC2CC2)cc1OC | 2 | -1 | 1 | 56 | -97 | 6
COC(=O)c1ccccc1-c1ccc(/C=N/NC(=O)c2cc3ccccc3o2)o1 | -4 | · | 1 | 1 | · | ·
N#Cc1ccc(-c2ccc3c(c2)[C@H]2[C@H](CCN2S(=O)(=O)c2ccccc2F)[C@@H](CO)N3)cc1 | · | 15* | 0 | · | · | ·
CCN1C/C(=C/c2ccc(OC)c(O)c2)C(=O)/C(=C/c2ccc(OC)c(O)c2)C1 | 6 | 6 | · | 98* | -116 | 3
C[C@H](CO)N1C[C@H](C)[C@@H](CN(C)C(=O)Nc2ccc(F)cc2)Oc2ccc(NC(=O)CCCCCC(=O)Nc3ccccc3N)cc2C1=O | · | 1 | · | · | · | 1
CCOc1c(C)cnc2c1c(=O)n(Cc1cccc(Cl)c1)c(=O)n2C | -3 | 0 | 1 | 1 | 6 | 1
C=CCNC(=O)c1onc(CSc2cc(C)ccc2C)c1C(=O)O | · | 2 | 4 | 86* | 6 | 0
Cc1cc(C(=O)N/N=C/c2ccc(N(C)C)cc2)c2ccccc2n1 | 1 | 8.3* | · | ? | -144 | 0
Cc1cc(C)c(C(=O)COC(=O)c2ccc(NC(=O)CC#N)cc2)cc1C | 1 | -2 | 2 | 16 | -3 | -2
CO[C@H]1CN(C)C(=O)c2cc(NC(C)=O)ccc2OC[C@H](C)N(CC2CCCCC2)C[C@@H]1C | · | -1 | 8 | · | -17[16.7 µM] | ·
CC(=O)NN1C(=O)/C(=C/c2ccc(C(C)C)cc2)SC1=S | 7 | · | · | 98* | -5 | ·
